# Laboratory results reported in PubChem BioAssay (Tox21).
# Results filed as inconclusive are left out. A number with no mark means an inactive call. Calls follow the shape of the dose curve; as a rule, active = well fitted cell-killing curve with a large enough effect in the repeat runs; inconclusive = weak or mixed curves; inactive = flat fitted curve, though single readings scatter.
# Assay: qHTS RealTime-Glo MT Cell Viability Assay in HepG2 cells - 24 hour (AID 1224867); also: nearly all actives have a fitted effect of over 50% in size
# Details: RealTime-Glo luminescence; series mostly up to 76.8 µM; activity change, negative = cytotoxicity: at the top concentration
# Description: U.S. Tox21 Program National Center for Advancing Translational Sciences [NCATS] NIH Chemical Genomics Center [NCGC] U.S. Environmental Protection Agency [EPA] National Institutes of Environmental Health Sciences [NIEHS] National Toxicology Program [NTP] U.S. Food and Drug Administration [FDA] Tox21 Assay Overview: Measure of cell viability is critical in the cell-base assay. Analysis of cell viability is necessary for the characterization of cell responses to cytotoxic drugs and environmental stress. A RealTime-Glo MT Cell Viability Assay to monitor cell viability in real time of continues cell culture during 40 hours of compound treatment was used to screen Tox21 10K library compounds in HepG2 cells. The RealTime-Glo MT Cell Viability Assay is a nonlytic, homogeneous, bioluminescent method to measure cell viability in real time using a simple, plate-based method. The assay involves adding NanoLuc luciferase and a cell-permeant prosubstrate to cells in culture. Viable cells reduce the proprietary prosubstrate to generate a substrate for NanoLuc luciferase. This substrate diffuses from cells into the surrounding culture medium, where it is rapidly used by the NanoLuc Enzyme to produce a luminescent signal. The signal correlates with the number of viable cells, making the assay well suited for cytotoxicity studies.
# Tox21 Assay Protocol Summary: The mixture of HepG2 cell suspension and reagents were dispensed at 600cells/6 ul/well in 1536-well tissue culture treated black solid bottom plates using a Multidrop dispenser. After the assay plates were incubated at a 37 C/5% CO2 incubator for 5 hours, 23 nL of compounds dissolved in DMSO, positive and negative controls was transferred to the assay plate by a pintool work station. The plates were incubated at 37 C for 40 hours. The luminescence intensity were measured at 0h, 8h, 16h, 24h, 32h and 40h time points using ViewLux plate reader during compound treatment.
# % is scaled to controls: 0 for no effect and ±100 for the full control effect.
row,SMILES,"activity change, negative = cytotoxicity"
1,CC(C)C(O)C(C)(C)CO (stereo not given),-19%
2,Cc1ccc(Nc2c(F)cccc2Cl)c(CC(=O)O)c1,7.9% [at 35.3 µM]
3,CCC(C)(C)C(=O)O,0.246%
4,CCCc1nc2c(C)cc(-c3nc4ccccc4n3C)cc2n1Cc1ccc(-c2ccccc2C(=O)O)cc1,-9.84% [at 35.3 µM]
5,O=[N+]([O-])c1ccc2ncccc2c1,1.9%
6,CCOC(=O)Oc1ccc(CCNC(=O)[C@H](CCSC)NC(C)=O)cc1OC(=O)OCC,0.61% [at 35.3 µM]
7,NC(=O)CCCCC(N)=O,-1.92%
8,COC(=O)CC(C(C)=O)C(=O)OC (stereo not given),0.187%
9,BrC(Br)C(Br)Br,0.125%
10,C[C@@H]1[C@H](O)[C@@H](C)/C=C/C=C\C=C\C=C\C=C\C=C\C=C\[C@H](O[C@@H]2O[C@H](C)[C@@H](O)[C@H](N)[C@@H]2O)C[C@@H]2O[C@](O)(C[C@@H](O)C[C@@H](O)[C@H](O)CC[C@@H](O)C[C@@H](O)CC(=O)O[C@H]1C)C[C@H](O)[C@H]2C(=O)O (stereo in doubt),-4.96%
11,CCOC(=O)N1CCC(Nc2ccc(Cl)cc2N)CC1,-4.19% [at 35.3 µM]
12,CC(=O)OC(C)C[N+](C)(C)C (stereo not given),-0.393% [at 35.3 µM]
13,CC[C@@H](CO)NCCN[C@@H](CC)CO,-0.745% [at 35.3 µM]
14,COc1cc(NC(C)CCCN)c2ncccc2c1 (stereo not given),-8.8% [at 35.3 µM]
15,Cc1ccc2c(c1[N+](=O)[O-])C(=O)c1ccccc1C2=O,-9.04% [at 35.3 µM]
16,Nc1nc2ccc(OC(F)(F)F)cc2s1,-2.83% [at 35.3 µM]
17,CC(CO)(CO)C(=O)O,2.8%
18,CC(=O)N[C@@H](Cc1ccc(O)cc1)C(=O)O,-1.98% [at 35.3 µM]
19,O=S(=O)(O)CO,1.07%
20,Nc1ccc(NC(=O)c2ccc(N)cc2)cc1,0.373%

row,SMILES,"activity change, negative = cytotoxicity"
1,CC1C(C)(C)C2=C(C(=O)CCC2)C1(C)C (stereo not given),-1.49%
2,CC(=O)C(C)=O,2.66%
3,O=c1[nH][nH]c(=O)c2cc([N+](=O)[O-])ccc12,-0.169%
4,O=C(O)CNC(=O)c1ccccc1I,5.05% [at 35.3 µM]
5,CCN(CC)CCOC(=O)C(c1ccccc1)c1ccccc1,-0.435% [at 35.3 µM]
6,CC(C)(C(=O)c1cccnc1)c1cccnc1,1.02% [at 35.3 µM]
7,C=CC(=O)NC(C)C,-1.06%
8,CCC(CO)(CO)CO,0.146%
9,Cc1c[nH]c2ccccc12,3.8% [at 35.3 µM]
10,CCCCCCCCCCCCCOS(=O)(=O)O,3.33%
11,CCN(Cc1cccc(S(=O)(=O)O)c1)c1ccc(C(=C2C=CC(=[N+](CC)Cc3cccc(S(=O)(=O)O)c3)C=C2)c2ccccc2S(=O)(=O)[O-])cc1,-0.807% [at 35.3 µM]
12,CCN(CC)CCNC(=O)c1cc(Cl)c(N)cc1OC,1.34% [at 35.3 µM]
13,CC1=CC[C@@H]2C[C@H]1C2(C)C,0.892% [at 15.8 µM]
14,CCOCCC(=O)OCC,1.58%
15,CCCCCCC(O)CCOC(C)=O (stereo not given),-1.11% [at 200 µM]
16,CC[C@H]1OC(=O)[C@H](C)[C@@H](O[C@H]2C[C@@](C)(OC)[C@@H](O)[C@H](C)O2)[C@H](C)[C@@H](O[C@@H]2O[C@H](C)C[C@H](N(C)C)[C@H]2O)[C@](C)(O)C[C@@H](C)C(=O)[C@H](C)[C@@H](O)[C@]1(C)O,-5% [at 35.3 µM]
17,CC(C)(O)CCc1ccccc1,0.466%
18,CSCC[C@H](NC(=O)[C@H](Cc1c[nH]c2ccccc12)NC(=O)CCNC(=O)OC(C)(C)C)C(=O)N[C@@H](CC(=O)O)C(=O)N[C@@H](Cc1ccccc1)C(N)=O,1.37% [at 35.3 µM]
19,Cc1ccc(N(CCO)CCO)cc1,0.337%
20,FC(F)(F)C(F)(F)C(F)(F)C(F)(F)CCI,1.56% [at 35.3 µM]
